Sm TGR inh: qHTS Assay for the Inhibitors of Schistosoma Mansoni Peroxiredoxins. Schistosoma mansoni thioredoxin glutathione reductase (TGR), Q962Y6. purified TGR, DTNB reduction, TNB absorbance 405 nm. Potency, µM (series often up to 114 µM), most hits filed as inhibitors. actives 3% (n = 360,000). AID 485364, 2010; further: nearly all actives have a fitted effect of over 60% in size
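First, TGR (20 nM dispensed) and NADPH were mixed with compound. Second, a 15 min room-temperature incubation followed. Third, further NADPH and then DTNB were added to start the reaction. Finally, TNB absorbance was monitored kinetically.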
Tb PYK inh: qHTS of Trypanosoma Brucei Inhibitors; TbPYK enzyme, Kinase-Glo Plus ATP luminescence, 45 min; Potency, µM (doses to about 76.8 µM), most hits filed as inhibitors; pyruvate kinase (Trypanosoma brucei), Q57TT1; actives 0.12% (n = 410,000); further: nearly all actives have a fitted effect of over 50% in size
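Screened from lowest to highest concentration, compounds were pinned into TbPYK/substrate mixtures, and ADP (130 uM final) was added. Plates sat at room temperature for 45 min prior to Kinase-Glo Plus detection by luminescence.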
NS1 function inh: qHTS Assay for Inhibitors of Influenza NS1 Protein Function; Potency, µM (titrated, usually from 46.1 µM); actives 0.4% (n = 270,000); AID 2326, 2010; calls by dose curve; further: actives are rising curves; nearly all actives have a fitted effect of over 50% in size
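Read-out: OD600 growth recovery of NS1-expressing budding yeast. Cells grown overnight at 30C in -URA glucose medium, washed, resuspended and diluted 1:100 in 2% galactose assay medium, pH 6.0. Same strain lacking NS1 served as positive control.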
RE007 growth inh: qHTS Assay for Inhibitors of the HIV-1 protein Vpr | S. pombe RE007 Vpr strain, BacTiter-Glo ATP luminescence, 24 h | AID 651644, 2012 | Potency, µM (highest dose often 92.2 µM), hits mostly inhibitors | actives 0.21% (n = 360,000); active means well fitted falling curve with a large enough effect; inconclusive means small, poorly fitted or top-dose-only effect; inactive means no such curve, though single readings can be large or run the other way; further: nearly all actives have a fitted effect of over 50% in size
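Fission yeast strain RE007, carrying one chromosomally integrated HIV-1 vpr copy, was seeded at OD 0.01 in PMG+AL medium with 23 nL pinned compound. After 24 h at 30 °C and 99% humidity, viability was read by BacTiter-Glo luminescence.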
LmPK inh: qHTS Assay for Inhibitors of Leishmania Mexicana Pyruvate Kinase (LmPK); purified LmPK, Kinase-Glo ATP luminescence, 1 h; Potency, µM (titrated, usually from 57.5 µM), actives largely listed as inhibitors; actives 0.37% (n = 290,000); AID 1721, 2009
Target sequence (Q27686 whole entry, looked up): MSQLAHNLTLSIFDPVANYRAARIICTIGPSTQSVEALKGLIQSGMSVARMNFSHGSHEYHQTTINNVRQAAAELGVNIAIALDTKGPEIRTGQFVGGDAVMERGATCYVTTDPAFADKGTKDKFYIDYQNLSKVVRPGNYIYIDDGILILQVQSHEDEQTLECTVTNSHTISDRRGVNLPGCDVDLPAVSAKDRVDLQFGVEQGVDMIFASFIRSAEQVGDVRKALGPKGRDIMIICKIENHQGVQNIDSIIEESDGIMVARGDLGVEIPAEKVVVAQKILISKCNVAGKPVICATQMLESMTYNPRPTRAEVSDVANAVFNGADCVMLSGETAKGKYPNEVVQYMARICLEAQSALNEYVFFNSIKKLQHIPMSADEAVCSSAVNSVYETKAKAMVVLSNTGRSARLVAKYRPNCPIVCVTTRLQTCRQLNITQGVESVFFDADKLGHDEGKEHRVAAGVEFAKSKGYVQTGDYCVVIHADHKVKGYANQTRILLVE
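Kinase-Glo luminescence read after 1 h RT reaction of 0.1 nM LmPK with 0.5 mM PEP and 0.1 mM ADP. Activity scaled between uninhibited and enzyme-free controls.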
SARS PLpro yeast: qHTS of Yeast-based Assay for SARS-CoV PLP. S. cerevisiae expressing SARS-CoV PLpro, growth rescue. Potency, µM (series often up to 32.9 µM), hits mostly activators. actives 0.19% (n = 330,000). AID 485353, 2010; calls by dose curve; further: nearly all actives have a fitted effect of over 55% in size
Flu NS1 inh: Assay for Inhibitors of Influenza NS1 Protein Function: Hit Validation | influenza NS1 function cell assay, 15-point titration | shares compounds with NS1 function inh | 1,400 tested, under 10 active | activity change, negative = inhibition, % at 32.9 µM; calls by dose curve
Hits are given with their value; – = inactive; ? = inconclusive; · = not tested or not shown; [ ] = remark or other dose. Shown are actives, neighbours in structure and some others; about 3.3% of the full set was active somewhere. Unless noted, the call rests on the fitted dose curve; in most records, active means well fitted curve in the direction sought with a large enough effect; inconclusive means small, poorly fitted or top-dose-only effect, or another doubt; inactive means no such curve, though single readings can be large; an effect the other way counts as inactive or inconclusive.

SMILES | Sm TGR inh | Tb PYK inh | NS1 function inh | RE007 growth inh | LmPK inh | SARS PLpro yeast | Flu NS1 inh
CC1(OC(=O)c2cccs2)C(=O)C=C2C=C3CCCN3C=C2C1=O (configuration not stated) | 35µM | – | ? | – | –[11.5 µM] | – | –
Cc1ccc(NC(=O)CSc2nc(O)cc(=O)n2C)cc1 | – | – | 11µM | – | – | – | ?
CC(C)(C)NC(=O)c1nn2c(C(F)(F)F)cc(-c3ccccc3)nc2c1Br | – | – | – | – | – | – | ·
COC(=O)Cc1cc(=O)n(-c2ccccc2)[nH]1 | – | – | 8.9µM | – | – | – | –
CC1Cc2nc(SCC(=O)Nc3ccc4c(c3)OCO4)n(Cc3ccccc3)c(=O)c2S1 (configuration not stated) | – | – | 11µM | – | – | – | –
CC(=O)c1ccc2c(c1)C1C(Cl)C(Sc3ccccc3[N+](=O)[O-])CC1C(c1ccccc1)N2 (configuration not stated) | – | – | – | – | – | – | ·
CCOC(=O)C1=C(C)Nc2nc(SCC)[nH]c(=O)c2C1c1ccncc1 (configuration not stated) | – | – | ? | – | – | – | –
O=C(Nc1cccc(S(=O)(=O)NC2=NCCCCC2)c1)c1cc(-c2ccccc2)nc2ccccc12 | – | – | – | – | – | – | ·
CN(C)S(=O)(=O)c1ccc2oc(SCC(=O)NCC(F)(F)F)nc2c1 | – | – | 10µM | – | – | ? | –
Oc1c(C(c2ccccc2)N2CCCCC2)sc2ncnn12 (configuration not stated) | – | – | ? | – | – | – | –
COc1ccc(-c2cc(C(=O)OCC(=O)c3ccc(C)c([N+](=O)[O-])c3)c3ccccc3n2)cc1 | – | – | ? | – | – | – | –
Cc1ccc2nc(N3CCN(C)CC3)c(C#N)cc2c1 | – | – | 6.3µM | – | – | – | –
CC(/C=C/c1ccc(N(C)C)cc1)=N\N=C1\NC(=O)CC(C(=O)Nc2ccccc2)S1 (configuration not stated) | – | – | 7.9µM | – | – | – | –
Cc1ccc(C(=O)N2CCN(C3c4cccc5cccc(c45)C3NS(=O)(=O)c3ccccc3)CC2)cc1 (configuration not stated) | – | – | 11µM | – | – | – | –
O=C(Nc1ccc(Cl)c(Cl)c1)Nc1cc(S(=O)(=O)N2CCOCC2)ccc1N1CCCC1 | – | – | 11µM | – | – | ? | –
O=C(CSc1ccc(F)cc1)Nc1ccc2c(c1)C(=O)NC2=O | – | – | 1.6µM | – | – | – | –
CCc1ccc(S(=O)(=O)NCc2ccc3c(c2)CCN3C(=O)c2ccc(C)cc2)cc1 | – | – | · | · | · | · | ·
CCC(CC)NCc1ccc(OC)cc1OC | – | – | ? | – | – | – | –
C=CCNC(=O)/C(=C\C=C\c1ccccc1)NC(=O)c1ccc(OCCCC)cc1 | – | – | 11µM | – | – | – | ?
CCOC(=O)C1=C(c2ccccc2)NC(SCC(=O)Nc2cccc(C)c2)=C(C#N)C1c1ccco1 (configuration not stated) | – | – | ? | – | – | – | –
Nc1cc(=O)[nH]n1C1CCN(c2ccccc2)CC1 | ? | – | 14µM | – | – | – | –
COc1ccccc1CNC(=O)CCCN1C(=O)CSc2c1c(C)nn2-c1ccccc1 | – | – | · | · | · | · | ·
COc1ccccc1-n1cc(-c2ccccc2)c2c(=S)nc[nH]c21 | – | – | 14µM | – | – | – | –
O=C(CC1C(=O)NCCN1C(=O)Nc1ccc(F)cc1)Nc1ccc(F)cc1 (configuration not stated) | – | – | – | – | – | – | ·
Cn1c(SCC(=O)Nc2cccc3ccccc23)nc(O)cc1=O | – | – | 3.5µM | – | – | – | –
SMILES | Sm TGR inh | Tb PYK inh | NS1 function inh | RE007 growth inh | LmPK inh | SARS PLpro yeast | Flu NS1 inh
COCC(C)n1c(C)cc(C(=O)CSc2nc(C)c(C)c(C)n2)c1C (configuration not stated) | – | – | ? | – | – | – | –
O=C(/C=C/c1ccccc1O)c1ccco1 | ? | – | – | ? | – | – | ·
CN(CC(=O)Nc1ccccc1C(F)(F)F)C(=O)c1cc(Cl)nc2ccccc12 | – | – | · | – | · | – | ·
CCc1ccc(NCc2cc3ccc(OC)cc3n(CC(=O)Nc3ccc(F)cc3F)c2=O)cc1 | – | – | · | · | · | · | ·
N[C@@H](CSC1(c2ccc(Cl)cc2)c2ccccc2-c2ccccc21)C(=O)O | · | · | – | · | · | · | ·
CCSc1nc2c(c(=O)[nH]1)C(c1cccs1)C(C(=O)OC)=C(C)N2 (configuration not stated) | – | – | – | – | – | – | ·
C/C(=N\NC(=O)c1[nH]c2c([N+](=O)[O-])cc(C)cc2c1-c1ccccc1)c1cccnc1 | – | – | 8.9µM | – | – | – | –
O=C(CSC1CS(=O)(=O)c2cc([N+](=O)[O-])ccc21)NNC(=O)c1ccccc1 (configuration not stated) | – | – | – | – | – | – | ·
c1ccc(-c2nc3ccccc3[nH]2)nc1 | – | – | 4.5µM | – | ? | – | ?
Cc1[nH]c2ccccc2c1C(=O)CN1C(=O)C(=O)N(C2CCCC2)C1=O | – | – | · | – | – | – | ·
Cc1cc(C)cc(NC(=O)CSc2nnc(-c3ccccc3C)o2)c1 | – | – | ? | – | – | – | –
COc1ccc(C(=O)NC2(C(F)(F)F)C(=O)NC(C)=C2C#N)cc1 (configuration not stated) | – | – | · | · | · | · | ·
CCOC(=O)N1CCc2c(sc(NCc3sccc3C)c2C(=O)Nc2cc(Cl)ccc2OC)C1 | – | ? | · | · | · | · | ·
C[C@H]1Cc2c(COc3ccccc3)nc3c(c2CO1)CN(S(=O)(=O)c1ccc(Cl)c2nonc12)CC3 | · | · | · | · | –[11.5 µM] | · | ·
O=C(CSC1=Nc2ccccc2N=C(c2ccc(F)cc2)C1)Nc1cccc(C(F)(F)F)c1 | – | – | · | · | · | · | ·
CCS(=O)(=O)c1nnnn1-c1ccccc1S(C)(=O)=O | – | – | 14µM | – | – | – | –
Cc1ccc(C(=O)CSc2nc(O)cc(=O)[nH]2)cc1C | – | – | 7.9µM | – | – | – | ?
CC(/C=C/c1ccc(N(C)C)cc1)=N/N=C1/NC(=O)CC(C(=O)Nc2ccc(Cl)cc2)S1 (configuration not stated) | – | – | 10µM | – | – | – | –
C[C@H](Cc1ccccc1)Nc1ncnc2c1ncn2[C@@H]1O[C@H](CO)[C@H](O)[C@H]1O | · | · | – | · | · | · | ·
Cc1cc(C)c2nc(N3CCN(C)CC3)c(C#N)cc2c1 | – | – | 6.3µM | – | – | – | –
COc1ccccc1N1CCN(Cc2cc(COC(C)C)c3cccnc3c2O)CC1 | ? | – | · | · | · | · | ·
CCOC(=O)C1=C(c2ccccc2)NC(SCC(=O)Nc2ccccc2C)=C(C#N)C1c1ccco1 (configuration not stated) | – | – | 11µM | – | – | – | ?
